Reference: the supplement of paper PMC6555819

How the values were obtained:
Assay in all cases: PBM binding z-score (relative to random genomic background probes); higher = stronger binding; sequences stand for … in GC…GCGATTGACAGCGTAGAATGAAGG
[1] = system: FXR:RXRa (NR concentration 270 nM, RXRa partner concentration 90 nM)
In short: (§1)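 Ligand-free nuclear receptor dimers were bound for 1 h to custom Agilent 4×180K protein-binding microarrays. Detection used antibodies against each partner (one per run). Binding z-scores rest on regression-normalized fluorescence, with random background probes as the reference.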

[2] = system: LXRa:RXRa (NR concentration 270 nM, RXRa partner concentration 90 nM)
In short: as §1

[3] = system: LXRa homodimer (NR concentration 270 nM)
In short: as §1

[4] = system: LXRb:RXRa (NR concentration 270 nM, RXRa partner concentration 90 nM)
In short: as §1

[5] = system: LXRb homodimer (NR concentration 270 nM)
In short: as §1

[6] = system: PPARa:RXRa (NR concentration 270 nM, RXRa partner concentration 90 nM)
In short: as §1

[7] = system: PPARg:RXRa (NR concentration 180 nM, RXRa partner concentration 90 nM)
In short: as §1

[8] = system: PPARg:RXRa 270nM:90nM, anti-RXR (NR concentration 270 nM, RXRa partner concentration 90 nM)
In short: as §1

[9] = system: PPARg:RXRa 30nM:10nM, anti-RXR (NR concentration 30 nM, RXRa partner concentration 10 nM)
In short: as §1

[10] = system: PPARg:RXRa 90nM:30nM, anti-RXR (NR concentration 90 nM, RXRa partner concentration 30 nM)
In short: as §1

Sequence	PBM binding z-score [1]	PBM binding z-score [2]	PBM binding z-score [3]	PBM binding z-score [4]	PBM binding z-score [5]	PBM binding z-score [6]	PBM binding z-score [7]	PBM binding z-score [8]	PBM binding z-score [9]	PBM binding z-score [10]
AGAATAAGGTTAAGATCAGGGAAACAGAATACAT	2.47	2.22	0.239	2.09	0.458	3.06	1.75	1.62	0.741	1.19
ATATGTAGGTTAAGGGTCAATCAGGTTGGTTCGC	4.97	4.62	1.8	4.47	1.35	6.65	11.6	9.7	10.1	10.8
TGAATGAGGATAAAGATCAGGGAACGTGGCGTCG	0.0362	-0.419	-0.157	-0.514	-0.0964	1.03	1.87	3.78	2.17	3.5
GCTATTAGTTGAAATGGCAACCGAATGATTCTCG	-0.365	-0.424	-0.152	-0.394	-0.166	-0.14	0.344	0.398	0.213	0.114
ACAGACAGGTGAGGAAGGTAACTCAGGCTATCAT	0.118	-0.0457	-0.223	0.105	-0.143	0.173	0.575	-0.276	0.0158	-0.414
TCTTGTAAATCAAGCAGGTTAAGAAAGCCTGAGT	0.618	0.47	-0.237	0.526	-0.289	0.845	-0.51	1.34	2.8	2.01
AGAACGAGGGAAATGAGTTGATAGCACGGGTGGC	-0.469	-0.525	-0.561	-0.828	-0.449	-0.481	0.813	-0.497	-0.0468	-0.319
CAAACTAGGTCACCGGACGGTCAAAGTCCGCATG	4.83	4.33	1.97	3.09	0.428	5.37	9.09	7.27	5.34	6.89
CCTACTGGGCCACAGGTCATTGATTCCAATGCTC	1.51	1.55	1.48	2.12	0.443	4.11	8.34	7.57	6.11	7.68
CGTCCAAGGTCAGCAGGACAGTGAAAGCGACGTG	5.11	3	-0.143	2.24	-0.588	4.36	2.83	3.16	0.274	2.07
CGAACTAGGTCAGAACAGGACACTGAAGGATGAT	1.48	1.37	0.372	0.71	-0.177	3.15	5.08	4.56	1.8	3.43
ATCTCTAGGTATAGATAGTTCAGTGAATGCAAAT	0.0439	0.281	0.536	0.328	0.404	0.225	0.685	0.289	0.345	0.323
AGAATGAGGTTATCCGTAGATCAGGGAAGAAAGT	2.59	2.06	-0.212	1.57	-0.253	3.44	1.63	2.05	0.418	1.32
TGTCAAGGTTCAAAGGTAACGTAAGTATCCACAC	6.06	5.12	1.39	3.74	0.581	5	6.29	6.26	3.14	5.92
GGAACGATGGCAAGTTGATAGCAGAGTTTGATGG	-0.624	-0.756	-0.63	-0.971	-1.01	-0.654	0.339	-0.873	-0.448	-0.709
TCAGACAGGTGAGGGTAACTCAGGTACGCAGTCG	0.261	1.36	-0.144	0.561	-0.273	0.983	0.558	1.46	3.02	2.23
CAAACTAGGTCAAAGGTTAAAGTCGAGCCAACCA	7.41	5.99	2.37	5.56	1.22	7.61	13.6	11.3	13	13.7
GCTATTAGTTGAAAGTGCAACCGAATGATTCTCG	0.0358	0.479	0.0569	0.177	0.0186	1.33	1.28	2.92	1.24	2.72
ACTTACGGGTCAACGAGGTTATAACACGCGTATA	7.16	5.41	1.28	5.13	1.29	5.9	5.93	5.54	2.6	4.07
TCATATAGGTAAACGGGTGAAAGTCCGTAAGTTA	0.647	0.398	0.0709	0.834	-0.231	2.29	2.73	3.65	3.72	3.68
TCTCGGAGGACACGAAGGTCAGAGCGTTCCAGAG	1.4	1.13	0.0459	0.874	-1.15	2.05	0.373	1.63	2.34	2.05
ATATGTAGGTTACATCCGGGTCATTGAGGCTATG	2.34	4.14	1.44	2.74	1.01	4.44	5.78	5.04	2.75	4.39
ATCTCTAGGAAACCAAGTTCAGTGAATGCCGAAC	0.256	0.434	0.599	0.317	0.4	0.151	-0.0218	0.0648	0.0428	0.082
ATCTCTACGTAACAAGTTCAGTGAAAGAGAGGAC	0.253	0.5	0.496	0.811	1.27	0.449	0.368	0.316	0.334	0.321
ACTATTATTTGAGACGAGGGCAACCGATAGGTTG	0.64	0.912	1.29	0.748	1.1	0.639	0.833	0.648	0.477	0.429

Sequence	PBM binding z-score [1]	PBM binding z-score [2]	PBM binding z-score [3]	PBM binding z-score [4]	PBM binding z-score [5]	PBM binding z-score [6]	PBM binding z-score [7]	PBM binding z-score [8]	PBM binding z-score [9]	PBM binding z-score [10]
CAAACTAGGTCAAGGGCAAAGTCGGTTTGTGCCA	3.97	3.12	0.592	2.17	0.2	5.38	9.21	8.06	6.95	8.38
ATCTCTAGGTATAAGTTCAGTGAATCCCGAGGAT	0.24	0.542	0.507	0.379	0.825	1.77	2.79	4.45	2.94	4.55
CCTACTGGGCCCAAGGTCATTGATTCCAATGCTC	2.45	2.46	1.44	2.53	0.0311	3.65	6.53	6.93	5.33	6.47
TCGAGTAGGTTACCAATGGGGAATTCAGCTTTCT	0.0745	0.417	-0.56	0.355	-0.737	0.977	0.304	1.2	0.963	1.18
CGAACTAGGTCATTGACAGGACAGCGAATAGTAA	4.04	2.83	0.577	1.84	-0.147	4.83	7.35	6.29	3.94	5.75
TCGAGTAGGTTAGTCGGGGCTTTCAGCCAACATA	-0.154	-0.116	-0.783	-0.0101	-1.08	0.158	-0.922	0.148	0.909	0.595
ATCTCTAGGTAAAGATATTTCAGTGAATGCAAAT	0.207	0.268	0.422	0.346	0.74	0.352	0.976	0.732	0.499	0.83
TCGAGTACGTTACCAATGGGGCATTCAGCTTTCT	-0.0711	-0.26	-0.435	0.321	-0.0116	0.16	-0.0505	0.394	1.32	0.788
GCGACTGAGGCAAAGCAGGTTACCATAAGGTTGG	-0.391	-0.493	-0.444	-0.567	-1.32	-0.0233	0.328	-0.42	-0.736	-0.693
TAGCCTAGGTCCTTGGGCCAGTATAGTACGCATC	-1.55	-1.18	-1.24	-1.1	-1.16	-1.2	-0.0575	-0.847	-0.771	-0.944
ATATGAAGGTTAAGGGTCATTCAGGTTGGTTCGC	5.91	5.46	3.32	4.85	1.14	5.8	8.33	7.73	5.9	8
CCTTCTGGGCCAAAGGTCATTGATTCCAATGCTC	4.88	5.18	4.15	5	1.15	6.61	11.3	10.2	10.6	11.4
GCGACTGGGGCATCAGCAGCTTACCATAACTTAA	-0.818	-0.694	-0.417	-0.0189	-1.2	0.137	0.465	0.329	-0.116	-0.198
ACTAGCGGGCCAAGGGTCACTCAAGATTAGTCCG	1.99	2.61	0.192	2.86	-0.58	4.26	7.39	7.39	6.2	8.29
TTTTGTAGATCAAGCAGGTTAAGAAAGCCTGAGT	-0.215	-0.0979	0.00472	0.194	-0.0652	0.567	-0.416	0.238	0.224	-0.0432
GCGACTGGGGCCAAGCAGGTTACCATAAGGTTGG	-0.268	-0.471	-0.686	-0.129	-1.37	0.516	0.164	-0.27	-0.91	-0.642
CGTCCAAGGTCAAAGGTCAGTCAAGAGATGACGG	8.41	6.97	3.05	6.77	1.83	7.07	10.9	8.99	7.83	9.18
TATCCTAGGTCATGCGGGCCAGTATAGTGTCGGC	4.73	5.7	4.76	2.7	2.07	4.14	3.92	3.74	1.55	2.88
TCAGACAGGAGAAGGTAACTCAGGTACGCAGTCG	0.934	1.47	-0.171	0.452	-0.646	0.384	0.666	1.78	3.37	2.69
TGAATCAGGTTAAAGATCAGGGAACGTGGCGTCG	0.631	0.732	-0.19	0.221	-0.0822	3.29	4.92	5.85	5.28	6.34
CGTGAAAGTTCAAGGTAACGTAACAGAAAGCAGC	5.94	5.62	2.82	3.12	0.85	4.54	3.2	4.01	1.51	3.03
TCTTGTAGATCAACAGGAGGTTAAGTAAGATCGA	0.451	1.3	0.363	1.17	-0.23	1.52	-0.0593	1.22	2.44	1.51
CCTAGTTGGTCAAGGTCATACACGCTATAGGTAC	4.77	4.27	2.86	3.52	0.89	3.97	2.79	3.21	1.22	2.74
CGAACTAGGTCTTTGACAGGACAGTGAATAGTAA	-0.13	0.047	-0.136	-0.238	-0.525	0.769	0.674	0.585	0.162	0.43
